# D3 ag: agonists of human D3 dopamine receptor. D3R DiscoveRx beta-arrestin cells, luminescence, 90 min. max activation, %. P35462. 410,000 compounds, 0.58% hits; in the data active means max activation above about 30%; further: 0% is about no effect
# Target sequence (P35462 whole entry, looked up): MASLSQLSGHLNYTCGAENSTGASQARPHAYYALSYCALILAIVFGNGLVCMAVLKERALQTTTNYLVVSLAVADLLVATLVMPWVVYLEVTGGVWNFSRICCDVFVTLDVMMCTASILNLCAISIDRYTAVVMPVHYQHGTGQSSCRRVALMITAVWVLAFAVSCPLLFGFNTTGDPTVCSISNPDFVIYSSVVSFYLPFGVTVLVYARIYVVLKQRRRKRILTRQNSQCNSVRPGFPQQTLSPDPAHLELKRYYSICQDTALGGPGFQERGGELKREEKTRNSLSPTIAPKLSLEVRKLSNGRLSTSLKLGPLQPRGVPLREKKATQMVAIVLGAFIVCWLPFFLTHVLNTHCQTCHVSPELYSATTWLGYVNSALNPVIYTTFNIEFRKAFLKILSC
#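 Agonist mode: compounds and dopamine controls were applied to plated cells for 90 min at 37 degrees C after an overnight attachment at 1500 cells/well. Luminescent read-out followed 30 - 60 minutes at room temperature with DiscoveRx detection reagent.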
# HEK293 tox: cytotoxicity counter-screen for GLP-1 receptor inverse agonists. 410,000 compounds, 0.13% hits. HEK293 cAMP-luciferase reporter cells, luminescence, 24 h. Potency, µM (titrated, usually from 38.3 µM), for the others: top-dose activity change, negative = inhibition, hits mostly inhibitors;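 further: loss of luciferase light is scored as toxicity; potency means the concentration at half of the fitted maximal effect; on the % scale 0 is the no-effect control and ±100 the full control effect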
#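 Step one: seed cells (200 cells/uL, DMEM with 10% Nu serum, 1% pen-strep). Step two: 12-hour incubation at 37 deg C. Step three: pin 23 nL compound, incubate 24 hr. Step four: add luciferase reagent, read luminescence 12 min later.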
# GLP1R inv ag: GLP-1 receptor (human) inverse agonism; P43220; HEK293 GLP-1R CRE-luciferase, luminescence, 24 h; GLP-1R form is constitutively active; Potency, µM (doses to about 38.3 µM), without a hit: top-dose activity change, negative = inhibition, hits mostly inhibitors; 410,000 compounds, 1.6% hits; further: potency means the concentration at half of the fitted maximal effect; on the % scale 0 is the no-effect control and ±100 the full control effect; nearly all actives have a fitted effect of over 55% in size
#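 qHTS in 1536-well format: reporter HEK293 cells expressing constitutive GLP-1R activity in DMEM + 10% Nu serum, 24 hr with compounds at 37 deg C, luminescence read after 12 min with detection reagent.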
# GLP1R ag: GLP-1 receptor (human) agonism; HEK293 GLP-1R CRE-luciferase, luminescence, 4-6 h; cells express a hypersensitive GLP-1R form; 380,000 compounds, 0.007% hits; AID 624172; Potency, µM (top dose mostly 45.6 µM), for the others: at the top dose activation, most hits filed as activators; P43220; further: potency means the concentration at half of the fitted maximal effect; % of control where 0% means no effect
# ClpP mod: qHTS Assay for Activators of ClpP; ATP-dependent Clp protease proteolytic subunit (Bacillus subtilis (strain 168)), P80244; purified B. subtilis ClpP, FRET peptide cleavage, 20 min; Potency, µM (titrated, usually from 57.5 µM), for the others: at the top dose activity change, negative = active; 340,000 compounds, 1.9% hits; AID 651965, 2013; active means well fitted falling curve with a large enough effect; inconclusive means small, poorly fitted or top-dose-only effect; inactive means no such curve, though single readings can be large or run the other way; further: potency means the concentration at half of the fitted maximal effect; the source files actives as falling curves though it sought activators and does not explain the sign; nearly all actives have a fitted effect of over 65% in size
# Target sequence (P80244 whole entry, looked up): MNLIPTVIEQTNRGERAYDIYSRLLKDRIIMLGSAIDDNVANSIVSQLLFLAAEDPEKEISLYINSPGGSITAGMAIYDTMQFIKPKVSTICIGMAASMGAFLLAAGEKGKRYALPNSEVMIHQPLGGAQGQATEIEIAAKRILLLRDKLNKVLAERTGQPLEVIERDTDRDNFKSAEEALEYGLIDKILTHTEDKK
#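 Purified B. subtilis ClpP, 10 microg/mL final in Tris/HCl pH8 with KCl, BSA, glycerol and Tween-20, cleaved an Abz/nitrotyrosine-quenched decapeptide. Fluorescence (ex 320, em 430) was read at 0 and 20 min at room temperature. Delta was normalized to 5.8 microM ADEP and DMSO/no-enzyme controls.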
# D3 antag: antagonists of human D3 dopamine receptor; 360,000 compounds, 2.5% hits; max response, negative = inhibition, %; AID 652054; D3R cells, DiscoveRx beta-arrestin luminescence, antagonist mode; stronger effect = lower value; in the data active means max response below about -50%; inconclusive means no clear call, values can overlap the other calls; further: on the % scale 0 is the no-effect control and ±100 the full control effect
#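 Cells plated overnight at 1500 cells/well, then exposed to library compounds with dopamine controls for 90 minutes at 37 degrees C. DiscoveRx reagent added for 30–60 minutes at room temperature; luminescence read, quantitative HTS format.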
# An asterisk follows results filed as active; ? = inconclusive; / = not tested or not shown. Sampled rows, rich in hits. Any-hit rate of the full collection: about 5.7%. Unless noted, the call rests on the fitted dose curve; in most records, active means well fitted curve in the direction sought with a large enough effect; inconclusive means small, poorly fitted or top-dose-only effect, or another doubt; inactive means no such curve, though single readings can be large; an effect the other way counts as inactive or inconclusive.
SMILES,D3 ag,HEK293 tox,GLP1R inv ag,GLP1R ag,ClpP mod,D3 antag
Cc1ccc(-c2csc(C3C(N)=NC(S)=C(C#N)C34CCCCC4)n2)cc1 (configuration not stated),7.3,-4.4%,-8.2%,-8.2%,-0.2%,-71.8*
CC1(C(=O)Nc2ccc3c(c2)OCO3)Cc2c(-c3cccc(C(F)(F)F)c3)ccnc2O1 (configuration not stated),-10.4,?,?,25.7%,-24.5%,?
O=C(O)CC1NC(=S)N(Cc2ccccc2)C1=O (configuration not stated),0.2,?,7.94µM*,-2.5%,-0.8%,0.0
C=CCc1ccc(OC(=O)NC2CCCCC2)c(OC)c1,9.2,13.1%,1.4%,4.9%,0.5%,-4.1
CCCCNC(=O)c1cnn2c(C)c(Cc3c(F)cccc3Cl)c(C)nc12,0.3,0.3%,1.2%,/,-7.5%,/
NC(=O)c1cccc(Nc2nc(C(N)COCc3ccccc3)cs2)n1 (configuration not stated),-2.3,-3.8%,24.0%,-2.1%,0.6%,-64.6*
O=C(O)c1cc(-c2ccc(/C=N/Nc3ccc([N+](=O)[O-])cn3)o2)ccc1Cl,-19.8,3.3%,-12.0%,0.6%,/,-74.8*
Cn1c(CNS(=O)(=O)c2ccc(Cl)cc2)n[nH]c1=S,-2.6,-0.7%,14.5%,3.2%,-1.5%,-60.2*
COCCNc1nc(N)c([N+](=O)[O-])c(NCC2CCCO2)n1 (configuration not stated),-24.3,11.6%,55.4%,15.8%,25.1µM*,3.4
CC1CCC(NC(=O)CCC(=O)N2CC(C)Oc3ccccc32)CC1 (configuration not stated),-15.7,-4.3%,-9.2%,1.1%,-0.6%,-91.7*
CCN(c1ccccc1)S(=O)(=O)c1cccc(C(=O)NCC(c2cccs2)N(C)C)c1 (configuration not stated),-14.4,7.1%,?,8.7%,/,-55.9*
COc1cccc(-c2cc(CNC(=O)[C@H]3O[C@@H](n4ccc(=O)[nH]c4=O)[C@H](O)[C@@H]3O)no2)c1,-2.1,-3.8%,2.7%,-2.7%,-7.6%,-8.9
CCOC(=O)C1(CCOc2ccccc2)CCN(Cc2cccc3c2OCO3)CC1,-41.4,-2.1%,?,8.0%,0.8%,-60.0*
Cc1coc2cc3oc(=O)c4c(c3cc12)CCCC4,2.8,7.0%,0.0%,-1.3%,-26.3%,19.5
CCOC(=O)C1CCN(C(c2cccc(F)c2)c2c(O)cc(C)n(CCOC)c2=O)CC1 (configuration not stated),-8.4,-8.7%,19.2%,/,2.1%,/
CCN1CCCC1CNCC(O)COc1ccc(C(C)(C)C)cc1C (configuration not stated),5.4,7.5%,5.01µM*,-0.5%,/,-0.1
COc1ccc(C(=O)c2c(-c3ccc(OC)cc3)oc3ccc(-c4cc(OC)c(OC)c(OC)c4)cc23)cc1,21.9,-21.7%,?,2.9%,?,62.2
CCOc1ccc(C(=O)Nc2cccc(NC(=O)c3ccc(C(C)(C)C)cc3)c2)cc1Br,7.9,-7.3%,-6.5%,/,-23.6%,/
COc1cccc(N2CCN(C(=O)CC(NC(=O)c3ccccc3)c3ccccc3)CC2)c1 (configuration not stated),-9.5,-1.2%,-28.3%,-26.7%,-3.8%,-54.3*
O=C(O)c1c2c(nc3ccccc13)CCCC2,/,/,/,/,-2.5%,/
COc1cccc(C(=O)NNC2=C(C(=O)C(F)(F)F)CCC2)c1,5.6,-14.1%,?,8.5%,/,-10.8
CC(CC(=O)Nc1ccncc1)c1ccccc1 (configuration not stated),6.0,-2.4%,7.6%,-7.0%,-2.8%,-6.1
CNc1oc(-c2ccccc2)nc1C#N,-6.4,-9.7%,39.2%,-1.0%,-11.4%,2.9
COc1cc(OC)c(NC(=O)c2c(C)nn(-c3ccc(C)cc3)c2-n2cccc2)cc1Cl,-5.8,0.0%,-5.9%,-2.9%,-4.9%,/
Cc1cccc(N(C)c2cc(-c3ccc(F)cc3)nc3ccnn23)c1,-12.9,0.7%,-29.5%,-1.8%,-27.6%,-7.9
SMILES,D3 ag,HEK293 tox,GLP1R inv ag,GLP1R ag,ClpP mod,D3 antag
Fc1ccc(CNc2nc3c(-c4ccc(F)cc4)nnn3c3ccccc23)cc1,4.7,-11.2%,1.2%,-1.4%,-16.6%,/
CCC(=O)c1ccc2c(c1)N(CCCN1CCN(CCO)CC1)c1ccccc1S2,-13.3,/,/,13.5%,/,/
COc1cccc(NC(=O)CN(C)C(=O)c2ccc(-c3ccccc3Cl)o2)c1,-1.2,-6.2%,8.91µM*,7.2%,-0.8%,11.2
C=C(C)CNC(=S)NNC(=O)CCn1c2ccc(Cl)cc2c2cc(Cl)ccc21,-9.2,-16.9%,?,-4.3%,-9.1%,-11.1
COc1ccc(N2CCN(S(=O)(=O)CCNC(=O)COc3ccccc3)CC2)cc1,2.7,3.4%,-12.8%,2.3%,17.8µM*,-19.4
Oc1ccc(Nc2nc(-c3ccccc3)nc3ccccc23)cc1,-3.7,-7.0%,?,9.6%,-5.3%,13.5
COC(=O)c1c(-c2ccc(OC)cc2)sc2ccc(N3CCOCC3)cc12,2.5,8.1%,5.0%,14.0%,-1.1%,47.7
COc1ccc(-n2nc3c(N4CCC(C(=O)NCc5cccc(C)c5)CC4)nnc(C)c3c2C)cc1,5.1,0.5%,?,2.7%,-1.4%,-58.5*
CCOc1ccccc1CN(CCc1ccc2c(c1)OCO2)Cc1cc(OC)c(OC)cc1OC,6.3,-8.5%,?,/,-2.5%,/
O=C1Oc2ccccc2C(=O)C1C(CC(O)c1ccc(-c2ccc(Br)cc2)cc1)c1ccccc1 (configuration not stated),/,/,/,-3.8%,/,/
CCOc1ccc2nc(Cl)c(C3CC(c4ccc(C)cc4)=NN3C(=O)CCC(=O)O)cc2c1 (configuration not stated),2.8,-12.6%,3.6%,/,-8.5%,/
Cc1ccc(S(=O)(=O)c2nc(-c3ccccc3Cl)oc2N2CCN(C)CC2)cc1,-17.1,-4.0%,10µM*,8.3%,0.4%,-54.7*
CC(C)N(CCCNC(=O)c1ccc(CS(=O)(=O)c2c(Cl)cccc2Cl)o1)Cc1ccccc1,-13.8,-26.2%,?,9.4%,-1.8%,-56.0*
O=C(N/N=C/c1cccc([N+](=O)[O-])c1O)C(O)(c1ccccc1)c1ccccc1,-22.8,-7.6%,?,-6.9%,1.0%,-71.3*
Cc1c(-c2nc3ccccc3[nH]2)cnn1C,-4.1,0.4%,12.5%,-3.3%,-2.4%,10.8
CNc1oc(-c2ccccc2F)nc1S(=O)(=O)c1ccc(C)cc1,-4.5,-0.3%,2.3%,4.4%,10µM*,-3.4
COC(=O)Cc1ccc(NC(=O)c2ccc(C(C)(C)C)cc2)cc1,0.7,?,4.47µM*,-1.2%,2.5%,24.3
O=C1CC(N(CCc2ccccc2)C(=S)Nc2ccccc2)C(=O)N1c1ccc(F)cc1 (configuration not stated),-3.0,?,4.47µM*,0.3%,-1.9%,-23.4

# Screens from PubChem.
